Assay outcomes deposited in PubChem by National Center for Advancing Translational Sciences (NCATS).
Only some compounds are listed: those with a hit (about 9% of all), similar ones and a draw of the others.
ALDH1A1 inh = qHTS Assay for Inhibitors of Aldehyde Dehydrogenase 1 (ALDH1A1); Purified ALDH1A1, NADH fluorescence, propionaldehyde substrate; Potency, µM (highest dose often 75.3 µM), inactives show top-dose activity, negative = inhibition, hits mostly inhibitors; AID 1030, 2008; 7.3% of 220,000 active;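 also: potency is read from the fitted curve at half-maximal effect; plate controls were no enzyme wells and a reference inhibitor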
IMPase cell inh = qHTS Assay for Identifying the Cell-Membrane Permeable IMPase Inhibitors. Inositol monophosphatase 1 (Rattus norvegicus), P97697. CHO-M1 cells, IP1 accumulation, HTRF TR-FRET ratio. inhibition (IP1 accumulation), % at 46.1 µM. 120,000 tested, under 10 active; active = well fitted curve in the direction sought with a large enough effect in the signal ratio, not every such curve was filed as active; inconclusive = small, poorly fitted or top-dose-only effect, or a change in a side signal; inactive = no such curve, though single readings can be large or run the other way; the % refers to the signal ratio;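 also: cells stimulated with carbachol in lithium chloride buffer; plate controls were DMSO basal wells for no effect and reference inhibitor wells for full effect; higher means more IMPase inhibition seen as more IP1 and lower FRET ratio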
Target sequence (P97697 whole entry, looked up): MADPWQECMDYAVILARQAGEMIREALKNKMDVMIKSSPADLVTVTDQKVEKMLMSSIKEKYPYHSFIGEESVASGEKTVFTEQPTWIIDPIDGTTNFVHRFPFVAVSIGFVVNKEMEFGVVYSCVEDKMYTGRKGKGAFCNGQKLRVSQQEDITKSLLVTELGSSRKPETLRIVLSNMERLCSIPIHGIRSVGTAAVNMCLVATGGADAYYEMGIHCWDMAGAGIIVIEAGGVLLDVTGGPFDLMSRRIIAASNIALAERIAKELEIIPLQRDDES
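CHO-M1, 2000 cells/well, cultured 16–30 h; cpd up to 46 uM; carbachol (50 uM solution, stimulation buffer w/ 50 mM LiCl, pH 7.4), 30 min 37C; IP-One TR-FRET, 10 min RT; Ex 320/Em 665, 620; Hill-fit AC50.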
HPGD block = qHTS Assay for Inhibitors of HPGD (15-Hydroxyprostaglandin Dehydrogenase); 15-hydroxyprostaglandin dehydrogenase [NAD(+)] (Homo sapiens), P15428; purified HPGD, NADH fluorescence kinetic, PGE2 substrate; Potency, µM, for the others: at the highest dose activity change, negative = inhibition, hits mostly inhibitors; 4.3% of 150,000 active; AID 894, 2007; also: potency is read from the fitted curve at half-maximal effect
Target sequence (P15428 whole entry, looked up): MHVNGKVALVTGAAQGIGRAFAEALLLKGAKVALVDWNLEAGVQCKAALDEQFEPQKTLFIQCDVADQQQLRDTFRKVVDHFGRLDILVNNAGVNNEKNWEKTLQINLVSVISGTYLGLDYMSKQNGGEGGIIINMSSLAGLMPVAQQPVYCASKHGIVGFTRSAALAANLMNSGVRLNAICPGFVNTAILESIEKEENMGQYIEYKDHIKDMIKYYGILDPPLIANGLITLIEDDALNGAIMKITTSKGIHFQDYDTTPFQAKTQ
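NADH formation kinetics: reaction with 30 uM PGE2 and 1 mM NAD+ (final), 20 nM enzyme, Tris-HCl pH 8 with Tween 20, after 15 min compound preincubation at room temperature. Fluorescence change, last versus first of five reads.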
Starred values were filed as active, the others as inactive; u = inconclusive; x = no result given; ! = not active in a repeat; [ ] = another dose, or the depositor's remark. Unless noted, calls follow the shape of the dose curve; as a rule, active = well fitted inhibition curve with a large enough effect (not every such curve was filed as active); inconclusive = small, poorly fitted or top-dose-only effect, or another doubt; inactive = no such curve, though single readings can be large or run the other way. Unless noted, % is scaled to controls: 0 for no effect and ±100 for the full control effect.

SMILES	ALDH1A1 inh	IMPase cell inh	HPGD block
CC1CC(C)(C)NC(=S)S1 (stereo not given)	13µM*	0	22µM*
CCCCCCCC/C=C\CCCCCCCC(=O)OCC(CO)OC(=O)CCCCCCC/C=C\CCCCCCCC (stereo not given)	2%	x	-2%
Cc1cnc(C(=O)Nc2ccccc2-c2nnn(CC(=O)NC3CCCC3)n2)cn1	0%	-9	-16%
CN(C)C(=O)c1nc2ccc(Cl)cn2c1CN1CCCC(OCc2ccccc2)C1 (stereo not given)	3%	x	x
O=c1[nH]c(/C(Cl)=C/c2cc(Cl)ccc2O)nc2cc(Cl)ccc12	7%	x	8.9µM*
COc1ccc(C(=O)N2CCC(C(=O)c3c(C)cc(C)cc3C)CC2)cc1	22µM*	x	x
Cc1ccc(-c2csc3ncnc(Cl)c23)cc1	-13%	x	-7%
COc1ccc(N2CCN(C3CC(=O)N(C)C3=O)CC2)cc1 (stereo not given)	-7%	13	2%
Cc1ccc(-c2nn(C)c(=O)c3ccccc23)cc1CN1CCOCC1	10%	4	-10%
Cc1cc(C=C2C(=O)c3ccccc3C2=O)c(C)n1-c1ccc(Cl)cc1	2.2µM*	8	-10%
CC1(C)CC(=O)C2=C(C1)N(c1ccc(F)cc1)C(=O)NC2(C(F)(F)F)C(F)(F)F	10µM*	4	-7%
CCN(CCCNC(=O)c1c(C)cc(=O)oc1C)c1ccccc1	7.9µM*	5[1.84 µM]	-19%
Cc1ccc(C2=Nc3ccc(Br)cc3C(c3ccncc3)=NN2)cc1	11%	x	x
Cc1cc(S(=O)(=O)Nc2cccc(C(=O)O)c2)c(C)c(S(=O)(=O)c2ccccc2)c1	x	0	x
CC(C)c1cc(Br)ccc1OCCN1C(=O)NC(C)(C)C1=O	-18%	x	x
CCC(CO)Nc1ccc(-c2nn(C)c(=O)c3ccccc23)cc1[N+](=O)[O-] (stereo not given)	1.4µM*	x	x
CCCCN(CC)Cc1ccc(CNC(=O)Nc2ccccc2)o1	9%	-12	-8%
CCC(CC)c1nnc(NC(=O)c2cc([N+](=O)[O-])ccc2N2CCCCC2)s1	7.9µM*	x	-20%
COc1ccc(CN2CCN(Cc3csc(C(C)=O)c3)CC2CCO)c(C)c1C (stereo not given)	-6%	x	x
O=[N+]([O-])c1cc(-c2nnc(Nc3ccccc3)c3ccccc23)ccc1N1CCOCC1	u	-9	14µM*
COc1ccc(NS(=O)(=O)c2cc(S(C)(=O)=O)ccc2C)cc1	28µM*	x	-6%
Fc1ccc(C(c2nnnn2C2CCCC2)N2CCN(Cc3ccccc3)CC2)cc1 (stereo not given)	u	23	x
N[C@H](C(=O)N[C@@H]1C(=O)N2C(C(=O)O)=C(Cl)CS[C@@H]12)c1ccccc1	11µM*!	-3[20.6 µM]	-11%
Cc1ccc(/C=N/NC(=O)CSc2nc3ccccc3s2)o1	11µM*	x	14µM*
Cc1ccnc(NC(=O)C2CCC(CNc3c(N4CCCC4)c(=O)c3=O)CC2)c1 (stereo not given)	0%	-4	-10%
SMILES	ALDH1A1 inh	IMPase cell inh	HPGD block
Cc1ccc(N2C(=O)c3cccc4cccc(c34)C2=O)cc1	-9%	x	x
COc1cc(C=O)ccc1Oc1cnccn1	-14%	x	x
CCOC(=O)N1CCN(C(=O)CSc2nnc(COc3ccc(Cl)cc3)o2)CC1	3%	-4	-9%
CC(C)C(=O)Nc1nnc(SCC(=O)NCc2ccc3c(c2)OCO3)s1	4%	x	x
Cc1ccc(C2=NNC(=Nc3ccc(F)cc3)SC2)cc1	-11%	x	x
Cn1c(=O)[nH]c(=O)c2c1nc(SCCN1CCCCC1)n2Cc1ccccc1	u	6	25µM*
COc1cccc2cc(C(C)=O)c(=O)oc12	11%	-7	1%
COc1cnc(-c2ccccc2)nc1Oc1ccc(Cl)cc1C	-3%	x	x
O=C(NCc1ccc2c(c1)OCO2)c1ccco1	3%	x	x
C=CCc1ccc(OCCCCN2CCC(C)CC2)c(OC)c1	-12%	x	-4%
Cc1ccc(NC(=S)NNC(=O)c2ccc(N3CCOCC3)c([N+](=O)[O-])c2)cc1Cl	7.9µM*	1	-11%
O=C(NNS(=O)(=O)c1ccc(F)c(Cl)c1)c1cccc(S(=O)(=O)N2CCOCC2)c1	12%	-3	-8%
O=C(Nc1ccon1)c1csc2c1CCCC2	-11%	-4	u
COc1ccc(/C=C2\SC(=S)N(NC(=O)c3ccncc3)C2=O)cc1OC	-7%	x	x
O=C(O)c1ccc2nc(-c3ccccc3)sc2c1	-7%	x	-15%
O=C(O)c1sc2cc(C(F)(F)F)cnc2c1-c1ccccc1	3%	-5	-16%
CC(=O)c1ccc(-c2cccc(-c3cc(=O)oc4ccc(C(C)(C)C)cc34)c2)cc1	6%	x	-19%
CC(C)C(=O)NC(=S)Nc1ccc(S(=O)(=O)N(C)Cc2ccccc2)cc1	u	5	-19%
O=C(NCCN1C(=O)S/C(=C\c2ccccc2)C1=O)c1cc(S(=O)(=O)N2CCOCC2)c(Cl)cc1Cl	5%	-1	-10%
COC(=O)CN1C(=O)S/C(=C/c2cc(C)n(C)c2C)C1=O	14µM*	13	-1%
Cc1[nH]nc2c1C(c1ccco1)C(C#N)=C(N)O2 (stereo not given)	2%	x	x
N#Cc1c(-c2cccnc2)c2c([nH]c1=S)CCCC2	u	-5	x
CCOC(=O)CSC1=C(C#N)C(=O)NC2(CCCCC2)S1	u	-4	-24%
Cc1cc2cc(CNC(=O)c3cccs3)ccc2n1C	-10%	x	2.8µM*
O=C1CN(C(=O)Cn2ncc(Cl)c(Cl)c2=O)c2ccccc2N1	3.2µM*	x	x
SMILES	ALDH1A1 inh	IMPase cell inh	HPGD block
CN(C)c1ccc(C(C#N)c2ccccc2)nn1 (stereo not given)	10µM*	x	x
O=C(/C=C/c1ccccc1)OCCCN=C1NS(=O)(=O)c2ccccc21	15%	x	x
COc1cc(C(=S)N2CCCC2)cc(OC)c1OS(=O)(=O)c1ccc(NC(C)=O)cc1	u	x	22µM*
CCOC(=O)c1c(NC(=O)c2ccc(Cl)s2)sc(C)c1C	u	-8	u
CC(C)(C)c1ccc(O)c(/C=N\O)c1	1%	-6	-14%
COCCCNS(=O)(=O)c1ccc(SC)cc1	u	x	-8%
Brc1ccccc1OCCCCCN1CCOCC1	11µM*	x	x
COc1ccc(C)cc1NC(=O)CN1CCN(S(=O)(=O)c2ccc(C(C)C)cc2)CC1	5µM*	7	-13%
CC1Cc2ccccc2N1Cc1nc2cc(Cl)ccc2c(=O)[nH]1 (stereo not given)	u	-7	-23%
COCCn1c(CCC(=O)O)nc2c1c(=O)[nH]c(=O)n2CC(C)C	14%	-7	-7%
O=C(Nc1ccc(Cl)cc1)N1CCOC12CCCCC2	-6%	x	x
CCC/C=N/NC(=O)c1cccc(Br)c1	25µM*	x	x
Cc1cc(C(=O)COc2ncnc3sccc23)c(C)n1C1CC1	20µM*	2	-10%
COc1ccccc1CN1CC[C@@]2(CCCN(S(C)(=O)=O)C2)C1	-9%	x	1%
CC(C)NC(=O)CSCc1c(F)cccc1Cl	u	-7	16µM*
Cc1ccc2nsnc2c1NS(=O)(=O)c1c(C)ccc2nsnc12	-4%	-1	-6%
Cc1csc(=NC(=O)c2ccccc2)n1Cc1ccco1	3%	-3	-16%
